Reference: the supplement of paper PMC9446081
In all, about 39,000 compounds went through this assay and about 220 (0.56%) showed activity. The list comes from a sample in which actives are over-represented; it also holds similar structures and randomly drawn compounds. Unmarked numbers belong to inactive results.
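Also: Wild-type cells incubated without shaking, value is the mean of two biological replicates.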

Each compound was assayed on Escherichia coli K-12 BW25113 (assay: relative growth (OD600 normalised to plate interquartile mean) (fraction); higher = less growth inhibition, active = 0.2 or less). Conditions: 50 µM; LB; incubation time: overnight (16-24 h).
Compound `NC[C@H]1CCN(c2ccc(Oc3ccccc3)cc2)C1` has a relative growth of 0.669. `CO/N=C(\C(=O)N[C@@H]1C(=O)N2C(C(=O)O)=C(CSc3nnnn3C)CS[C@H]12)c1csc(N)n1` was tested, and the relative growth was 0.0456 (active). `C[C@H](CO)N1C[C@H](C)[C@@H](CN(C)Cc2ccc(C(=O)O)cc2)OCCCC[C@H](C)Oc2ccc(NC(=O)Nc3ccc4c(c3)OCO4)cc2C1=O` gave a relative growth of 0.95. `C[C@H](CO)N1C[C@H](C)[C@@H](CN(C)Cc2ccc3c(c2)OCO3)Oc2c(NC(=O)c3cnccn3)cccc2C1=O` showed a relative growth of 0.969. `Cc1noc(C)c1NC(=O)Nc1ccc2c(c1)CC(=O)N([C@@H](C)CO)C[C@H](C)[C@H](CN(C)S(=O)(=O)c1ccccc1)O2` was tested, and the relative growth was 0.971. Work on `C[C@H](CO)N1C[C@H](C)[C@H](CN(C)C(=O)Nc2ccc3c(c2)OCO3)OCCCC[C@H](C)Oc2ccc(NC(=O)Cc3ccccc3)cc2C1=O` yielded a relative growth of 0.991. Compound `Cc1ccc(S(=O)(=O)Nc2ccc3c(c2)C(=O)N([C@@H](C)CO)C[C@H](C)[C@H](CN(C)S(C)(=O)=O)OCCCC[C@@H](C)O3)cc1` has a relative growth of 1. Work on `C/C=C/c1ccc2c(c1)O[C@@H](CN(C)Cc1ccc(C(=O)O)cc1)[C@@H](C)CN([C@@H](C)CO)S2(=O)=O` yielded a relative growth of 1.02. `Cc1noc(C)c1NC(=O)N(C)C[C@@H]1OCCCC[C@H](C)Oc2ccc(NC(=O)CCC(F)(F)F)cc2C(=O)N([C@H](C)CO)C[C@@H]1C` gave a relative growth of 0.979. For `CC(=O)O`, the relative growth was 1.01. For `COc1ccc(NC(=O)N(C)C[C@@H]2Oc3c(NC(=O)CCCCCC(=O)Nc4ccccc4N)cccc3C(=O)N([C@H](C)CO)C[C@H]2C)cc1`, the relative growth was 1.01. Work on `CO/N=C(\C(=O)N[C@@H]1C(=O)N2C(C(=O)O[C@@H](C)OC(C)=O)=C(COC(N)=O)CS[C@H]12)c1ccco1` yielded a relative growth of 1.01. `C[C@H](CO)N1C[C@H](C)[C@@H](CN(C)C(=O)c2cnccn2)Oc2cc(Br)ccc2S1(=O)=O` gave a relative growth of 0.986. In the case of `COC1C=COC2(C)Oc3c(C)c(O)c4c(O)c(c(C=NN5CCN(C)CC5)c(O)c4c3C2=O)NC(=O)C(C)=CC=CC(C)C(O)C(C)C(O)C(C)C(OC(C)=O)C1C` (stereo not drawn), the relative growth is reported as 0.0777 (active). With `CO[C@H]1CN(C)C(=O)c2cc(NC(C)=O)ccc2OC[C@@H](C)N(S(=O)(=O)c2cn(C)cn2)C[C@@H]1C` the relative growth was 1.01. For `OC[C@H]1O[C@H](n2nnc3ccccc32)[C@@H](O)[C@@H](O)[C@@H]1O`, the relative growth was 0.989. `CC[C@@H]1OC(=O)[C@@H](C)[C@H](O[C@H]2C[C@@](C)(OC)[C@@H](O)[C@H](C)O2)[C@@H](C)[C@H](O)[C@@](C)(O[C@@H]2O[C@H](C)C[C@H](N(C)C)[C@H]2O)C[C@H](C)C(=O)[C@@H](C)[C@H](O)[C@@]1(C)O` was tested, and the relative growth was 0.427. `NCC1CCN(Cc2ccccc2)CC1` was tested, and the relative growth was 1.02. With `NCC1OC(OC2C(CO)OC(OC3C(O)C(N)CC(N)C3OC3OC(CN)C(O)C(O)C3N)C2O)C(N)C(O)C1O.O=S(=O)(O)O.O=S(=O)(O)O.O=S(=O)(O)O` (stereo not drawn) the relative growth was 1.2. Compound `COc1ccc(S(=O)(=O)Nc2cccc3c2O[C@H](CN(C)S(=O)(=O)c2cn(C)cn2)[C@@H](C)CN([C@H](C)CO)C3=O)cc1` has a relative growth of 1.01. Compound `Cc1ccc(S(=O)(=O)Nc2ccc3c(c2)C(=O)N([C@@H](C)CO)C[C@@H](C)[C@H](CN(C)C(=O)Cc2ccccc2)OCCCC[C@@H](C)O3)cc1` has a relative growth of 1.01. `C/C=C/C1=C(C(=O)O)N2C(=O)[C@@H](NC(=O)[C@H](N)c3ccc(O)cc3)[C@H]2SC1` gave a relative growth of 0.876. `CC(C)CC#Cc1cnc2c(c1)C(=O)N([C@@H](C)CO)C[C@@H](C)[C@H](CN(C)C(=O)CCN1CCCCC1)O2` gave a relative growth of 0.987. `CC(C)(C)c1ccc(NC(=O)N[C@H]2CCCc3ccccc32)cc1` gave a relative growth of 1.03. `C[C@@H]1CN([C@H](C)CO)C(=O)c2cc(NS(=O)(=O)c3cccs3)ccc2O[C@H]1CN(C)Cc1ccc(Cl)c(Cl)c1` gave a relative growth of 0.994. Compound `C[C@@H]1CN([C@@H](C)CO)C(=O)c2cc(NC(=O)Nc3ccc(C(F)(F)F)cc3)ccc2O[C@@H]1CN(C)S(=O)(=O)c1ccc(Cl)cc1` has a relative growth of 1.04. `COc1ccc(S(=O)(=O)Nc2ccc3c(c2)C(=O)N([C@@H](C)CO)C[C@@H](C)[C@H](CN(C)Cc2ccc(C(=O)O)cc2)OCCCC[C@@H](C)O3)cc1` showed a relative growth of 0.984. With `CON=C(C(=O)NC1C(=O)N2C(C(=O)[O-])=C(COC(C)=O)CSC12)c1csc(N)n1.[Na+]` (stereo not drawn) the relative growth was 0.0428 (active). `COC(=O)[C@H](Cc1ccc(N=[N+]=[N-])cc1)N1CC2=C[C@@H](C3CC3)n3c(=O)n(C)c(=O)n3[C@H]2[C@@H]1[C@@H](O)Cc1ccccc1` was tested, and the relative growth was 0.989. With `CC[C@H](C)C[C@H](C)CCCCCCCCC(=O)N[C@H]1C[C@@H](O)[C@@H](NCCN)NC(=O)[C@@H]2[C@@H](O)CCN2C(=O)[C@H]([C@H](O)CCN)NC(=O)[C@H]([C@H](O)[C@@H](O)c2ccc(O)cc2)NC(=O)[C@@H]2C[C@@H](O)CN2C(=O)[C@H]([C@@H](C)O)NC1=O` the relative growth was 0.173 (active). In the case of `CC[C@@H]1OC(=O)[C@H](C)[C@@H](O[C@H]2C[C@@](C)(OC)[C@@H](O)[C@H](C)O2)[C@H](C)[C@@H](O[C@@H]2O[C@H](C)C[C@H](N(C)C)[C@H]2O)[C@](C)(O)C[C@@H](C)/C(=N\OCOCCOC)[C@H](C)[C@@H](O)[C@]1(C)O`, the relative growth is reported as 0.165 (active). `Nc1ncccc1O` showed a relative growth of 1.03. `O=c1[nH]cc(N2CCCCC2)c(=O)[nH]1` was tested, and the relative growth was 1. In the case of `CC[C@H]1OC(=O)[C@H](C)[C@@H](O[C@H]2C[C@@](C)(OC)[C@@H](O)[C@H](C)O2)[C@H](C)[C@@H](O[C@@H]2O[C@H](C)C[C@H](N(C)C)[C@H]2O)[C@](C)(O)C[C@@H](C)CN(C)[C@H](C)[C@@H](O)[C@]1(C)O`, the relative growth is reported as 0.0562 (active). Compound `CC(=O)NCC1CN(c2ccc(N3CCOCC3)c(F)c2)C(=O)O1` (stereo not drawn) has a relative growth of 0.701. Compound `C[C@H]1CN([C@@H](C)CO)C(=O)Cc2cc(NC(=O)Nc3ccccc3)ccc2O[C@H]1CN(C)Cc1ccc(Oc2ccccc2)cc1` has a relative growth of 1.01. For `CN1CCN(c2c(F)cc3c(=O)c(C(=O)O)cn4c3c2OCN4C)CC1`, the relative growth was 0.0475 (active). Compound `C[C@@H]1CCCCO[C@H](CN(C)S(=O)(=O)c2ccc(Cl)cc2)[C@@H](C)CN([C@H](C)CO)C(=O)c2cc(NC(=O)c3ccncc3)ccc2O1` has a relative growth of 1.01. `COc1ccc(S(=O)(=O)Nc2ccc3c(c2)C(=O)N([C@H](C)CO)C[C@H](C)[C@H](CN(C)C(=O)Nc2ccccc2)OCCCC[C@@H](C)O3)cc1` was tested, and the relative growth was 0.996. For `Cc1ccc(S(=O)(=O)Nc2ccc3c(c2)CC(=O)N([C@@H](C)CO)C[C@@H](C)[C@H](CN(C)CC2CC2)O3)cc1`, the relative growth was 1.02. For `C[C@@H]1CCCCO[C@@H](CN(C)C(=O)Nc2ccc3c(c2)OCO3)[C@@H](C)CN([C@@H](C)CO)C(=O)c2cc(NS(=O)(=O)c3ccccc3)ccc2O1`, the relative growth was 1.01. Compound `C[C@@H]1CCCCO[C@H](CN(C)C(=O)Nc2ccc(F)cc2)[C@@H](C)CN([C@H](C)CO)C(=O)c2cc(NC(=O)c3ccccc3)ccc2O1` has a relative growth of 1.04. `CCOc1ccc2c(c1)-c1c(ssc1=S)C(C)(C)N2C` gave a relative growth of 0.993.
